# Laboratory results: PubChem BioAssay
# Assay: viability loss of caspase-8 NB7 cells with TRAIL – with/without TRAIL, luminescence panel, confirmation (AID 651596)
# Conditions: NB7 neuroblastoma + caspase-8, without TRAIL, NB7 Caspase-8, without TRAIL, mean of runs, at 10 µM
row,SMILES,activity [%]
1,CCOC(=O)c1c(C)[nH]c(C(=O)OCC(=O)Nc2sccc2C(N)=O)c1C,62.2
2,Cc1nn(C(C)(C)C)c(C)c1/C=N/OC(=O)Nc1ccc(Cl)cc1,91.5
3,COC(=O)c1c(NC(=O)c2ccc([N+](=O)[O-])o2)sc2c1CCN(C(C)C)C2,88.7
4,Cc1noc(-c2ccc(Cl)cc2)c1C(=O)O/N=C(\N)c1ccc(C(C)(C)C)cc1,97.5
5,COc1cc(NC(=O)c2c(F)c(F)c(F)c(F)c2F)c(OC)cc1Cl,64.5
6,CN1CCN(c2ccc(NC(=O)N3CCc4ccccc43)cc2)CC1,65.9
7,CCCCCCCCCCCCCCCC(O)C[N+](C)(C)CCO (stereo unspecified),97.1
8,CC(C)(C)C(=O)Nc1cc2nn(-c3ccccc3)nc2cc1Cl,97.7
9,Cc1cc(C)c2sc(N(CCCN(C)C)C(=O)c3ccc(S(=O)(=O)N4CCCc5ccccc54)cc3)nc2c1,32.4
10,N/C(=N\OC(=O)c1ccccc1)C(C(=O)NOC(=O)c1ccccc1)C1CCCCC1 (stereo unspecified),94.9
11,Nc1nc(CCl)nc(Nc2cccc3ccccc23)n1,98.7
12,COCCn1c(C)cc(C2=NNC(=NC3CC3)SC2)c1C,90.3
13,Cc1ccc2sc(N(CCCN(C)C)C(=O)c3ccc(S(=O)(=O)N(C)Cc4ccccc4)cc3)nc2c1C,32.9
14,Cc1cc2sc3ccc(C#CC4(O)CCCCC4)cc3c(=O)c2cc1C,90.1
15,CCn1c(C)cc(C(=O)COC(=O)c2ccccc2[N+](=O)[O-])c1C,93.3
16,O=C(NC1CCCCC1)C(c1cccnc1)N(C(=O)CCl)c1cccc(Cl)c1 (stereo unspecified),99.5
17,Cc1ccc(N(Cc2cc(=O)[nH]c3ccccc23)C(=O)CCl)c(C)c1,96.5
18,COC(=O)C1=C(C)N(Cc2ccccc2)C(=NCCc2c[nH]c3ccccc23)N[C@H]1c1cccc(C(F)(F)F)c1,44.5
19,O=C(Nc1ccccc1)NN(C(=O)CCl)c1ccccc1,98.3
20,O=C(CCl)N1N=C(c2ccco2)CC1c1cccs1 (stereo unspecified),97.8
21,CCCN(CC(=O)Nc1ccccc1C)C(=O)CCl,98.2
